# Among all 2,400 compounds or so, about 220 (9.2%) were called active. The sample holds actives, similar compounds and a random draw of the others, so the mix is not that of the screen.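 Rule for the calls: active = signal change above the mean of dofetilide-free buffer controls plus 3 SD, so a positive margin; inactive = the rest.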
# Assay: nonspecific flux effects in parental CHO-K1, confirmation, counter-screen for hERG block protection project, cell-based, CHO-K1 parental line, FluxOR thallium flux (AID 1839);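 note: compounds applied alone with no dofetilide to cells lacking hERG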
# Conditions: CHO-K1 parental cells, FluxOR thallium flux fluorescence; at 10 µM
row,Compound,"signal change vs control minus 3*SD hit threshold (margin above threshold, higher = more increase)"
1,CSc1nc(=S)cc(C)[nH]1,-16.8% (inactive)
2,Cc1ccccc1C(=O)Nc1nc(=S)ss1,9.5% (active)
3,CSC1=C(C#N)C(CC(C)C)C2=C(CCCC2=O)N1 (configuration not stated),-26.3% (inactive)
4,O=C(NCC1CCCO1)c1ccc2c(=O)n(Cc3ccco3)c(SCC(=O)N3CCCC3)nc2c1 (configuration not stated),-14.7% (inactive)
5,O=C(N/N=C1/C(=O)c2cccc3cccc1c23)c1ccc(Cl)cc1,41.5% (active)
6,C=CCNC(=O)c1onc(CSc2ccc(OC)cc2)c1C(=O)O,-35.4% (inactive)
7,CC(=O)c1n[nH]nc1NC(=O)c1ccccc1,-17.2% (inactive)
8,CCOC(=O)c1sc(=S)n2c1[nH]c(=O)c1ccc(C(=O)OC)cc12,27.7% (active)
9,C=CCc1cc(Cl)ccc1OCCOCCN(C)C,-30% (inactive)
10,CCc1ccc(NC(=O)C(=O)NNC(=O)c2cccs2)cc1,18.1% (active)
11,CCn1c(=S)[nH]c2sc3c(c2c1=O)CCCC3,8.5% (active)
12,CCC(=O)Nc1ccc(N2CCOCC2)c(S(=O)(=O)Nc2ccc(OC)cc2)c1,-21.7% (inactive)
13,O=c1c2ccccc2[nH]c(=S)n1CCC1=CCCCC1,3% (active)
14,COc1cccc2sc(Nc3nnc(-c4ccccc4Cl)o3)nc12,-16% (inactive)
15,O=C(NC(=S)NC1CCCc2ccccc21)c1ccco1 (configuration not stated),-14.2% (inactive)
16,NC(=O)C1CCN(C(=O)CCC(=O)c2ccc(F)cc2)CC1,-28.7% (inactive)
17,CCCn1c(SC(C)C(=O)N2CCOCC2)nc2ccc(Br)cc2c1=O (configuration not stated),-28.1% (inactive)
18,O=C(Nc1ccc2[nH]c(=S)sc2c1)Nc1ccccc1F,-39.7% (inactive)
19,Cn1nc(C(=O)Nc2ccc3c(c2)OCO3)c2ccccc2c1=O,-35.3% (inactive)
20,O=C(O)c1ccc(N=NNc2cccc([N+](=O)[O-])c2)cc1,-26.6% (inactive)
21,Cc1ccc(Nc2nc(C)cs2)cc1,-10.7% (inactive)

row,Compound,"signal change vs control minus 3*SD hit threshold (margin above threshold, higher = more increase)"
1,S=c1[nH]c(-c2ccccc2)cn1/N=C/c1cccc2ccccc12,-17.6% (inactive)
2,CCc1cc(=O)[nH]c(SCc2ccc(C)cc2)n1,-28.5% (inactive)
3,O=C(NC(=S)Nc1cc(C(F)(F)F)ccc1Cl)c1ccccc1,-22.9% (inactive)
4,COc1ccc(/C=N/NC(=O)C(=O)N2CCCC2)cc1,-11.5% (inactive)
5,O=[N+]([O-])c1ccc(CSc2nnc(SCc3ccc(Cl)cc3)s2)cc1,-24.5% (inactive)
6,O=c1c2ccccc2[nH]c(=S)n1CCc1ccccc1,5.9% (active)
7,O=C(Cn1nc(-c2ccccc2)c2ccccc2c1=O)Nc1ccc(O)cc1,-37.1% (inactive)
8,CCOC(=O)/C(C)=N/NC(=O)c1cccc([N+](=O)[O-])c1,-14.2% (inactive)
9,CCc1cccc(C)c1NC(=O)C1=C(C(=O)O)CCCC1,-33.6% (inactive)
10,CCCCOc1ccc(-c2c(C#N)c(N)[nH]c(=S)c2C#N)cc1,-44.5% (inactive)
11,O=C(CCC(=O)Nc1ccccc1)NNC(=O)c1ccco1,-34.1% (inactive)
12,S=c1nc[nH]c2c1sc1nc(-c3ccccc3)c3c(c12)CCCC3,-5.5% (inactive)
13,O=c1oc2ccccc2c(Cl)c1CN1CCCCC1,-42.9% (inactive)
14,CN(Cc1ccccc1)C(=S)NC(=O)c1cccs1,-20.6% (inactive)
15,Cc1cc(C(=O)NNC2CC(=O)N(c3ccc4ccccc4c3)C2=O)c(C)o1 (configuration not stated),-24.7% (inactive)
16,COc1cc(/C=C/C(=O)N[C@@H](Cc2c[nH]c3ccccc23)C(=O)O)ccc1O,-19.7% (inactive)
17,C/C(O)=C/c1nc2ccccc2[nH]c1=O,-30.7% (inactive)
18,Cc1ccc(/C=N/N2C(=O)c3ccccc3NC2c2ccc(C)cc2)cc1 (configuration not stated),-30% (inactive)
19,COC(=O)CC1C(=O)NCCN1C(=S)NC(=O)c1sc2ccccc2c1Cl (configuration not stated),-17.8% (inactive)
20,Cc1nonc1CN(C)C(=O)c1ccc(OC2CCN(Cc3ccccn3)CC2)cc1,-22.2% (inactive)
21,Cc1cccc(OCC(=O)NC2CCCc3ccccc32)c1C (configuration not stated),-39.9% (inactive)

row,Compound,"signal change vs control minus 3*SD hit threshold (margin above threshold, higher = more increase)"
1,O=C1c2cccc3cccc(c23)C(=O)C1(O)O,-20.6% (inactive)
2,O=C(O)CCSc1ncnc2sc(-c3ccccc3)cc12,-4.3% (inactive)
3,CC(C)(C)c1ccc(C(=O)NC(=S)Nc2nc3c(s2)CCCC3)cc1,-9.2% (inactive)
4,CCC1=NN(C(=O)c2ccc(Cl)cc2)C(O)(c2ccc(C)cc2)C1 (configuration not stated),-25.9% (inactive)
5,Cc1c(N2C(=O)/C(=C\c3ccccc3O)SC2=S)c(=O)n(-c2ccccc2)n1C,7.5% (active)
6,N#Cc1ccc(-c2nc3ccc(Br)cc3c(=O)n2O)cc1,-5.1% (inactive)
7,O=C(NC(=S)N(CCc1ccccc1)CCc1ccccc1)c1ccco1,-17.5% (inactive)
8,Cc1cccc(/C=C2/S/C(=N/N=C3\CC4CCC3(C)C4(C)C)NC2=O)c1 (configuration not stated),-12.4% (inactive)
9,CCOc1ccc2nc(/N=C/c3c(C)[nH]n(-c4ccccc4)c3=O)sc2c1,53.3% (active)
10,O=C(c1ccccc1)c1nccn1-c1ccc(Cl)nn1,-27.6% (inactive)
11,COc1ccc(-c2csc(NC(=S)NC(=O)c3cccs3)n2)cc1OC,-41.1% (inactive)
12,Cc1cccc(C)c1NC(=S)NC(=O)c1ccc(Br)o1,18.7% (active)
13,CCOC(=O)c1c(NS(C)(=O)=O)sc2c1CCC(C)C2 (configuration not stated),-5.6% (inactive)
14,Cc1nc(-c2nc(-c3c(C(=O)NNC(=O)c4ccc(Cl)cc4)noc3C)cs2)cs1,-33.4% (inactive)
15,CC(=O)Oc1c(-c2ccco2)oc2ccccc2c1=O,-12.5% (inactive)
16,O=C(NC(=S)Nc1nc2c(s1)CSc1ccccc1-2)c1ccccc1,-20.9% (inactive)
17,COc1ccc(C(=O)CC(=O)C(=O)Nc2ccccc2OC)cc1,-25.2% (inactive)
18,COc1ccc(/C(C)=N/Nc2ccc(C(=O)O)cc2)c(OC)c1,-36.2% (inactive)
19,CCCOc1ccc(CN(CCC#N)C(=S)NC(=O)c2ccccc2)cc1,-20.4% (inactive)
20,CCc1ccc(/C=C/C(=O)C2C(=O)c3ccccc3C2=O)cc1,15.2% (active)

# Reference: PubChem BioAssay AID1839 (Johns Hopkins Ion Channel Center, 2009)
